Compounds without any hit were thinned out: in the full panel of roughly 79,000, 15% have a hit. Active and inactive are the calls of the source. Rule as the data show it: active = growth inhibition above about 70%; inactive = the rest.
Experiments:
[1] = NCI Yeast Anticancer Drug Screen. Data for the rad50 strain (AID 155);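 also: 0% = growth of vehicle-only cultures of the same strain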; conditions: S. cerevisiae rad50 strain growth inhibition; at 50.0 µM; active compounds read high
How it was run: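 Relative growth inhibition (compound vs vehicle) was measured in yeast with a defined repair-gene alteration.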

[2] = NCI Yeast Anticancer Drug Screen. Data for the mec2-1 strain (AID 157); conditions: S. cerevisiae mec2-1 strain, at 50.0 µM, active compounds read high
How it was run: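 Strain: mec2-1 (DNA repair/cell cycle alteration). Compound exposure, then growth measured; inhibition expressed relative to vehicle.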

[3] = NCI Yeast Anticancer Drug Screen. Data for the sgs1 mgt1 strain (AID 161);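 also: 0% = growth of cultures given vehicle only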; conditions: S. cerevisiae sgs1 mgt1 strain, at 50.0 µM, active compounds read high
How it was run: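 Read-out: growth inhibition vs vehicle controls. Cells: mutant yeast strain deficient in DNA damage repair.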

[4] = NCI Yeast Anticancer Drug Screen. Data for the cln2 rad14 strain (AID 165);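 also: 0% = growth equal to vehicle treated cultures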; conditions: S. cerevisiae cln2 rad14 strain, at 50.0 µM, active compounds read high
How it was run: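 Compounds are applied to the cln2 rad14 yeast strain, and growth is then compared with that of vehicle-treated cultures to give inhibition.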

[5] = NCI Yeast Anticancer Drug Screen. Data for the bub3 strain (AID 167); conditions: S. cerevisiae bub3 mutant strain, at 50.0 µM, active compounds read high
How it was run: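 Screening used yeast with an engineered genetic alteration affecting cell cycle control. Compound-exposed cultures were compared with vehicle cultures, and reduced growth was taken as inhibition.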

[6] = NCI Yeast Anticancer Drug Screen. Data for the mlh1 rad18 strain (AID 175); conditions: S. cerevisiae mlh1 rad18 strain growth inhibition; at 50.0 µM; active compounds read high
How it was run: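 Read-out is yeast growth inhibition, calculated against vehicle-only controls. The compound was applied to a strain engineered with DNA damage repair alterations.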

Measured: growth inhibition

COc1cc2c(cc1OC)C1CC(O)(c3nccc4cc(OC)c(OC)cc34)CCN1CC2 (stereo unspecified)
inactive: [1] 21.1% | [2] -1.8% | [3] -3.9% | [4] 10.7% | [5] -1.3% | [6] -14.1%

Cc1cc(C(N)=O)c(C(N)=O)c(=O)[nH]1
inactive: [1] -13.1% | [2] 2% | [3] 0% | [4] -7.5% | [5] -14.2% | [6] 15.8%

O=C(OC1CCCC1)C1(O)CCCCC1
inactive: [1] 18.2% | [2] 12.7% | [3] 3.8% | [4] 10.5% | [5] -2.15% | [6] -16.2%

COc1cc(/C=C/c2cc(/C=C/c3ccc(O)c(OC)c3)c([N+](=O)[O-])cc2[N+](=O)[O-])ccc1O
inactive: [1] 66.3% | [2] 23.8% | [3] 42.4% | [4] -4.45% | [5] 7.15% | [6] 47.7%

CCN(CC)CCNC(=O)Cc1cc(O)c2c(c1O)C(=O)c1ccccc1C2=O
inactive: [2] 5% | [4] 40.9% | [5] 6.1% | [6] 51.5%
active: [1] 73% | [3] 76.8%

c1ccc(CCOC(c2ccccc2)(c2ccccc2)c2ccccc2)cc1
inactive: [1] -11.2% | [2] -9.25% | [3] 0.3% | [4] -61.6% | [5] -10.4% | [6] -26.2%

CCCOC1(C)Oc2cc3c(cc2C(c2cc(OC)c(OC)c(OC)c2)C1C)OCO3 (stereo unspecified)
inactive: [1] 10.3% | [2] 2.7% | [3] -4.4% | [4] 45.4% | [5] 18.6% | [6] 14.7%

Cc1c(C#N)c(N)[nH]c(=S)c1C#N
inactive: [1] 5.5% | [2] 20.2% | [3] 4.95% | [4] 1.25% | [5] 0.45% | [6] 11.3%

COCCOC(=O)CO
inactive: [1] 4.35% | [2] 3.85% | [3] -4.7% | [4] 2.25% | [5] 7.8% | [6] 5.5%

C=CCN1C(SC)=NC(=O)C1(c1ccccc1)c1ccccc1
inactive: [1] 14.8% | [2] 9.95% | [3] 8.75% | [4] -10.2% | [5] 10.2% | [6] 22.8%

C[N+]1(C)N=C([O-])N(CCCCCCN2C(=O)[N+](C)(C)N=C2[O-])C1=O
inactive: [1] 10.3% | [2] -13.1% | [3] 15.1% | [4] 9.55% | [5] 8.65% | [6] 15%

CC(C)C1CC[C@H](C)C[C@@H]1OC(=O)C(C(=O)O[C@H]1C[C@@H](C)CCC1C(C)C)C(O)[C@@H]1OC(C)(C)O[C@H]1C1COC(C)(C)O1 (stereo partly specified)
active: [1] 73.8% | [2] 90.8% | [3] 91.9% | [5] 90.8%
inactive: [4] 44.7% | [6] 56.9%

CC(C)CC(NC(=O)c1ccccc1C(=O)O)C(N)=O (stereo unspecified)
inactive: [1] -6.7% | [2] 3.5% | [3] 6.65% | [4] -0.15% | [5] 6.2% | [6] -19%

Cc1ccc(NC(=O)C(Br)C(Br)c2ccccc2)cc1Cl (stereo unspecified)
active: [1] 94.2% | [2] 95.8% | [3] 96.6% | [4] 95.2% | [5] 94.7% | [6] 95.8%

COc1ccc(-c2cc(-c3cc(-c4ccc(OC)cc4)on3)no2)cc1
inactive: [1] -1.6% | [2] -5.75% | [3] -26% | [4] -7.45% | [5] -35.5% | [6] -1.05%

Cc1c(Br)cc(C(=O)O)c(O)c1Br
inactive: [1] -4.95% | [2] 2.05% | [3] 19.6% | [4] -29.2% | [5] -26.6% | [6] 3.05%

O=C1CSc2nc3c(I)cc(I)cc3c(=O)n21
inactive: [1] 2.65% | [2] 6.2% | [3] -0.75% | [4] -25.1% | [5] -7.3% | [6] -0.6%

CC(=O)Nc1ccc(/C=C2\SC(=S)N(C=C(C#N)C#N)C2=O)cc1
inactive: [1] 3.95% | [2] 12.2% | [3] -10.4% | [4] 38.5% | [5] 15.2% | [6] -2.35%

CCC1(C)N=C(C(N)=O)c2ncn(N=C(C)C)c2N1 (stereo unspecified)
inactive: [1] -15.8% | [2] -30.2% | [3] -24.3% | [4] 14.2% | [5] -10.5% | [6] -16.6%

CCOC(=O)C(c1ccccc1)C(C)c1ccccc1 (stereo unspecified)
inactive: [1] -7.5% | [2] -0.4% | [3] 1.85% | [4] 1.9% | [5] -11.3% | [6] -12.2%

O=C1C=C(Nc2ccccc2C(=O)CC(=O)C(=O)Nc2cccc([N+](=O)[O-])c2)c2ccccc2C1=O
inactive: [1] -15.2% | [2] 12.3% | [3] -7.2% | [4] 12.3% | [5] -15.5% | [6] -7.1%

CCOC(=O)/C=C(/O)CC(=O)OCC.[Cu+2]
inactive: [1] -11.8% | [2] -1.8% | [3] -5.7% | [4] -21% | [5] -17.1% | [6] -0.45%

N=C(N)c1cc(Cl)c(OCc2ccccc2)c(Cl)c1
inactive: [1] 9.7% | [2] -12.7% | [3] 1.15% | [4] -10.7% | [5] 3.85% | [6] 12.8%

CCOc1ccccc1N=Nc1c(C)nc(N)nc1OCC
inactive: [1] 6.65% | [2] 6.65% | [3] 6.55% | [4] -30.1% | [5] 4% | [6] 14.9%

C=CCOc1cc2c(cc1C(C)c1ccc(OC)c(OC)c1)OCO2 (stereo unspecified)
inactive: [1] 32.9% | [2] -3.2% | [3] 17.3% | [4] 18.4% | [5] 6.25% | [6] 49.2%

CC(C)C1CC(C(C)C)C(O)C(C(C)C)C1 (stereo unspecified)
inactive: [1] 11.8% | [2] 1.55% | [3] 6.6% | [4] -5.9% | [5] 5.45% | [6] 15.7%

CC(C)/C=N\N1C(N)=C(C#N)C(C#N)(C#N)C1C(C)C (stereo unspecified)
inactive: [1] -0.65% | [2] 10.5% | [3] -35.3% | [4] -19.4% | [5] -12.2% | [6] -41.3%

CCCCCCCCNC(C(=O)c1ccccc1)c1ccccc1 (stereo unspecified)
inactive: [1] 10.1% | [2] 11.7% | [3] 16% | [4] 14% | [5] 14.2% | [6] 26.8%

Cc1ccc(C)c(NC(=O)C(=O)C(C#N)c2c(Cl)cccc2Cl)c1 (stereo unspecified)
inactive: [1] -23.2% | [2] 16.5% | [3] 44.5% | [4] -24.4% | [5] 6.35% | [6] 28.9%

CC(=O)O/C(C)=C/C(C)C
inactive: [1] 2.65% | [2] -5.35% | [3] 9% | [4] -3.15% | [5] 2.1% | [6] -8.95%

O=C1C(OC(=O)c2ccccc2)=C(c2ccc(O)cc2)C(=O)C(OC(=O)c2ccccc2)=C1c1ccc(O)cc1
inactive: [1] 24.1% | [2] 0.45% | [3] 5.55% | [4] 9.75% | [5] 17.2% | [6] -44.6%

CC(=O)N(c1c(N)[nH]c(=O)n(C)c1=O)C1OC(CO)C(O)C(O)C1O (stereo unspecified)
inactive: [1] -1.65% | [2] 2.8% | [3] 19.1% | [4] -5% | [5] 4.3% | [6] 12.4%

Cc1c(-c2ccccc2)[nH]n(C2=NCCN2)c1=O
inactive: [1] 10.8% | [2] 7.45% | [3] -31.4% | [4] -6.35% | [5] -15.5% | [6] -25%

COC(CCC#N)c1ccc(Cl)cc1 (stereo unspecified)
inactive: [1] -31.9% | [2] -20.6% | [3] -26.6% | [4] 1.7% | [5] -31.9% | [6] -26.6%

NC(=O)c1cc(Cl)c(N)c(Cl)c1
inactive: [1] 8.2% | [2] -7.65% | [3] -11.6% | [4] -5.25% | [5] -12.4% | [6] -11.8%

CCNCCCCNCC
inactive: [1] 4.25% | [2] -14.9% | [3] -18.6% | [4] 8.1% | [5] -3.85% | [6] 2.3%

CC1(C)OC(=O)C(C)(C)OC1=O
inactive: [1] -11.7% | [2] -5% | [3] 7.05% | [4] 12.3% | [5] 8.4% | [6] -3.15%

CN(C)Cc1ccc(O)c(CN(C)C)n1
inactive: [1] -21.1% | [2] -19.1% | [3] -14.8% | [4] -3.65% | [5] -49.8% | [6] -19.2%

O=C(NC(Cc1cnc[nH]1)C(=O)N1CCCC1)C1CCCC1 (stereo unspecified)
inactive: [1] -22.4% | [2] -20.4% | [3] 13.7% | [4] 6.2% | [5] 0.9% | [6] -14.3%

N#CCCC(C(=O)O)C(=O)CN1C(=O)c2ccccc2C1=O (stereo unspecified)
inactive: [1] 5.15% | [2] -7.95% | [3] 0.4% | [4] -7.75% | [5] 0.4% | [6] 7.6%

O=C(NCc1ccccc1)C(O)c1ccccc1 (stereo unspecified)
inactive: [1] 25.2% | [2] 4.8% | [3] -1.25% | [4] 0.6% | [5] 8.2% | [6] 12.7%

From PubChem BioAssay (NCI)
